Data reported in PubChem BioAssay (NCI).
This is part of a sample that, as a whole, favours compounds with a hit. Of some 83,000 tested, about 20% had one in any assay.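 Growth was measured after 48 h exposure to one concentration of compound in 96-well plates. Values under 10 count as active.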 Values without a mark were called inactive. Calls of active or inactive are those of the source.

The molecules below were run on MDA-MB-468 breast (assay: NCI-60 one-dose screen, 48 h (100 = growth as untreated, 0 = no growth, -100 = all killed)). Settings: 10 µM unless noted.

Q: Which growth does the source give for `COc1ccc(-c2nnc(SCc3ccc(O)c4ncccc34)n2-c2ccccc2)cc1` here?
A: The growth was 10.3%.

Q: For `Cc1cc(NCCCNc2ccnc3cc(Cl)ccc23)nc(N2CCN(C)CC2)n1`, which growth is on record?
A: Its growth is 65.4%.

Q: How did the growth turn out when `Cc1ccc(Nc2nnc(-c3ccc(Cl)cc3)o2)c(C)c1` was run?
A: Its growth is 75.4%.

Q: `COc1cc(/C=C2\COc3ccc(O)c(O)c3C2=O)cc(OC)c1` was tested. Which growth did it give?
A: The growth was -0.854% (active).

Q: With `C[n+]1c2ccccc2nc2ccccc21` as the molecule, how does the growth read?
A: Its growth is 9.7% (active).

Q: For `CCn1cc(C(=O)O)c(=O)c2cnc(N3CCCC3)nc21`, which growth is on record?
A: Its growth is 99.2%.

Q: How did the growth turn out when `CC(=O)CC[C@H]1C(=O)N[C@@H](C(C)C)C(=O)N[C@@H](Cc2cc(O)cc(F)c2)C(=O)N2CCC[C@H](N2)C(=O)O[C@H](/C(C)=C/C=C/C(=O)OC(C)(C)C)C/C=C/C=C/[C@H](O)[C@H](C)[C@H]1O` was run?
A: The growth was 15.1%.

Q: For `O=[N+]([O-])c1cccc(-c2ncc(-c3ccc(Cl)cc3Cl)[nH]2)c1`, which growth is on record?
A: The growth was 47.6%.

Q: `Cn1ccnc1C(=O)/C=C/c1ccc(C(=O)Nc2ccc(Cl)cc2)cc1` was tested. Which growth did it give?
A: Its growth is 12.1%.

Q: With `COc1cc(OCc2cccc(-c3ccc(C(O)c4nccs4)cc3)c2C)cc(OC)c1C=O` (centres undefined) as the molecule, how does the growth read?
A: The growth was -36.5% (active).

Q: Which growth does the source give for `CC#Cc1nc(Nc2cc(C)[nH]n2)c2ccccc2n1` here?
A: The growth was 1.44% [100 µM] (active).

Q: Which growth does the source give for `O=C1CCC23OC(c4ccccc4N12)C(O)C(O)C3O` (centres undefined) here?
A: The growth was 114%.

Q: For `COc1ccc2nc3cc(Cl)ccc3c(NCCCCCN3CCCCC3)c2c1`, which growth is on record?
A: Its growth is -53.3% (active).

Q: How did the growth turn out when `COc1ccc(/C=C2/C(=O)NC(SCC(=O)N3CCN(c4cc5c(cc4F)c(=O)c(C(=O)O)cn5C4CC4)CC3)=NC2N)cc1OC` (centres undefined) was run?
A: The growth was 102%.
